According to PubChem BioAssay (NCATS):
Inconclusive results are not listed. Entries that show only a call come without a potency. Calls of active or inactive are those of the source. The call rests on the fitted dose curve; in most records, active means well fitted inhibition curve with a large enough effect; inconclusive means small, poorly fitted or top-dose-only effect; inactive means no such curve, though single readings can be large or run the other way.

The compounds below were run on Zika virus NS2B-NS3 protease (linked construct) (assay: Primary screen NINDS Rhodamine qHTS for Zika virus inhibitors (AID 1347160; further: nearly all actives have a fitted effect of over 55% in size)). Conditions: purified NS2B-NS3 protease, Rhodamine110 substrate fluorescence; series mostly up to 57.1 µM.
Procedure, shortened: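 Kinetic fluorescence (Ex 480 nm, Em 540 nm) over 15 min with 1.5 microM Rhodamine110 peptide and 25 nM linked protease.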

Structure (SMILES)	Potency
O=C(NC1CCOCC1)c1ccc(-c2cc(-c3cn[nH]c3-c3ccccn3)ccn2)cc1	inactive
NC(=O)c1cnc(-c2ccc(C3(N)CCC3)cc2)c(-c2ccccc2)c1	inactive
Cc1nc(N)sc1-c1ccnc(Nc2ccc(N3CCOCC3)cc2)n1	inactive
CC(=O)Nc1ccc([C@H](C)C(=O)Nc2ncc(C(C)C)s2)cc1	inactive
CN1CCN(CCOc2cc(OC3CCOCC3)c3c(Nc4c(Cl)ccc5c4OCO5)ncnc3c2)CC1	inactive
CC(C)[C@H](CO)Nc1nc(Nc2ccc(C(=O)O)c(Cl)c2)c2ncn(C(C)C)c2n1	inactive
CO[C@H]1C=CO[C@@]2(C)Oc3c(C)c(O)c4c(O)c(c5c(c4c3C2=O)NC2(CCN(CC(C)C)CC2)N=5)=NC(=O)C(C)=CC=C[C@H](C)[C@H](O)[C@@H](C)[C@@H](O)[C@@H](C)[C@H](OC(C)=O)[C@H]1C	inactive
CN(C)CCC(c1ccccc1)c1ccccn1 (configuration not stated)	inactive
Cn1c(N2CCCCS2(=O)=O)nc(C(=O)NCc2ccc(F)cc2)c(O)c1=O	inactive
CN(C)C1CCN(C(=O)c2ccc(NC(=O)Nc3nc(N4CCOCC4)nc(N4CCOCC4)n3)cc2)CC1	inactive
COc1ccc2c(Oc3ccc(NC(=O)c4c(C)n(CC(C)(C)O)n(-c5ccccc5)c4=O)nc3)ccnc2c1	inactive
COc1ccc2c(Oc3ccc(NC(=O)c4c(C)n(CC(C)(C)O)n(-c5ccccc5)c4=O)cc3F)ccnc2c1	inactive
COc1cc(N2CCC(N3CCN(C)CC3)CC2)ccc1Nc1ncnc(Nc2ccccc2S(=O)(=O)C(C)C)n1	inactive
CCCNC(=O)NS(=O)(=O)c1ccc(Cl)cc1	inactive
CC(C)(C)NC(=O)Nc1cccc(Nc2ncc(F)c(NC(C)(C)CO)n2)c1	inactive
CC(=O)O[C@]1(C(C)=O)CC[C@H]2[C@@H]3C=C(Cl)C4=CC(=O)[C@@H]5C[C@@H]5[C@]4(C)[C@H]3CC[C@@]21C	inactive
COc1cc2ncnc(-n3nc(-c4ccccn4)nc3N)c2cc1OC	inactive
CC(=O)CCCCn1c(=O)c2c(ncn2C)n(C)c1=O	inactive
O=C(NCc1ccccc1)c1csc(Nc2ccncn2)n1	inactive

Structure (SMILES)	Potency
COc1ccc(Cc2ccc(NC(N)=O)cc2)cc1-c1cccc(Cl)c1	inactive
NC(=O)c1cccc2[nH]c(-c3ccc([C@H]4CCCN4)cc3F)nc12	inactive
Clc1ccc(Cn2c(CN3CCCC3)nc3ccccc32)cc1	inactive
COc1ccc(C2Sc3ccccc3N(CCN(C)C)C(=O)C2OC(C)=O)cc1 (configuration not stated)	inactive
O=C(Nc1cccc(Br)c1)c1cccc(S(=O)(=O)N2CCCCCC2)c1	inactive
COCCOc1nc(-c2ccc(Cl)c(Cl)c2)n(-c2ccc(NC(=O)CCl)cc2)n1	inactive
CCN1CCC[C@H]1CNC(=O)c1cc(S(N)(=O)=O)ccc1OC	inactive
CC(=O)N(C)C1(c2ccccc2)CCN(CCC[C@]2(c3ccc(Cl)c(Cl)c3)CCCN(C(=O)c3ccccc3)C2)CC1	inactive
CS(=O)(=O)N(Cc1ccco1)CC(O)Cn1c2ccccc2c2ccccc21 (configuration not stated)	inactive
COc1ccc(C2CC(c3ccccc3)=NN2c2ccc(S(N)(=O)=O)cc2)cc1 (configuration not stated)	inactive
COc1cc2c(cc1OC)CN(CCc1ccc(NC(=O)c3cc(OC)c(OC)cc3NC(=O)c3cnc4ccccc4c3)cc1)CC2	inactive
CCN(CC)CCNC(=O)c1ccc(N)cc1	inactive
O=C(O)c1ccccc1C(=O)Nc1ccc(-c2ccccc2)cc1	inactive
COc1cc(N2CCC(N3CCN(C)CC3)CC2)ccc1Nc1ncc(Cl)c(Nc2ccccc2S(=O)(=O)C(C)C)n1	inactive
CNC1CCC(N(Cc2cccc(-c3ccncc3)c2)C(=O)c2sc3c(F)ccc(F)c3c2Cl)CC1 (configuration not stated)	inactive
NC(=O)c1cccc(-c2cc(Nc3ccc(OC(F)(F)F)cc3)ncn2)c1	inactive
CN[C@@H](C)C(=O)N[C@H]1CN(C(=O)CC(C)C)CC[C@H]2CC[C@@H](C(=O)NC(c3ccccc3)c3ccccc3)N2C1=O	inactive
COc1ccccc1N1CCN(CCCNc2cc(=O)n(C)c(=O)n2C)CC1	inactive
